# Assay results: PubChem BioAssay AID1159580 (chemical genetic matrix, 2015)
# In all, about 5,500 compounds went through this assay and about 2,000 (36%) were called active. About 18% were inconclusive and are not listed. Some of the results follow. Values without a mark were called inactive. Cut-off read from the data, not from the text of the source: active = normalized growth mostly below about 0.91 (no sharp cut-off); inconclusive = no clear call, values can overlap the other calls; inactive = mostly above about 0.92.
# Experiment: chemical genetic growth profiling, strain panel (AID 1159580);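 note: tested at 20 µM; growth read once vehicle control cultures reached saturation at 30 °C; 1 = growth at the plate median or of vehicle wells; lower values mean less growth of the strain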
# Details: S. cerevisiae deletion strains, growth OD
smiles,measurement,setting,value
COc1cc(NS(C)(=O)=O)ccc1Nc1c2ccccc2nc2ccccc12,normalized growth,"locus YAL040C, strain CLN3, active compounds read low",0.985
same,normalized growth,"locus YCL061C, strain MRC1 (second series), active compounds read low",0.981
same,normalized growth,"locus YDR363W, strain ESC2, active compounds read low",0.916
same,normalized growth,"locus YER002W, strain NOP16, active compounds read low",0.989
same,normalized growth,"locus YGR078C, strain PAC10, active compounds read low",0.985
same,normalized growth,"locus YGR229C, strain SMI1, active compounds read low",0.955
same,normalized growth,"locus YNL128W, strain TEP1, active compounds read low",1.02
same,normalized growth,"locus YNL175C, strain NOP13, active compounds read low",1
same,normalized growth,"locus YNL197C, strain WHI3, active compounds read low",0.967
same,normalized growth,"locus YNL224C, strain SQS1, active compounds read low",0.98
same,normalized growth,"locus YNL322C, strain KRE1, active compounds read low",0.965
same,normalized growth,"locus YOR083W, strain WHI5 (second series), active compounds read low",0.975
same,normalized growth,"locus YPL055C, strain LGE1, active compounds read low",0.902
COc1cc(NS(C)(=O)=O)ccc1Cc1c2ccccc2nc2ccccc12,normalized growth,"locus YAL021C, strain ccr4, active compounds read low",0.785 (active)
same,normalized growth,"locus YAL026C, strain drs2, active compounds read low",1
same,normalized growth,"locus YAL030W, strain snc1, active compounds read low",0.971
same,normalized growth,"locus YBL061C, strain skt5, active compounds read low",1.01
same,normalized growth,"locus YBR009C, strain hhf1, active compounds read low",0.828 (active)
same,normalized growth,"locus YBR023C, strain chs3, active compounds read low",0.988
same,normalized growth,"locus YBR171W, strain sec66, active compounds read low",1.02
same,normalized growth,"locus YBR231C, strain swc5, active compounds read low",0.969
same,normalized growth,"locus YBR279W, strain paf1, active compounds read low",0.988
same,normalized growth,"locus YCL011C, strain gbp2, active compounds read low",0.939
same,normalized growth,"locus YCL016C, strain dcc1, active compounds read low",0.476 (active)
same,normalized growth,"locus YCL061C, strain MRC1, active compounds read low",0.867 (active)
same,normalized growth,"locus YCL069W, strain vba3, active compounds read low",1
same,normalized growth,"locus YCR088W, strain abp1, active compounds read low",0.986
same,normalized growth,"locus YDL005C, strain med2, active compounds read low",0.681 (active)
same,normalized growth,"locus YDL040C, strain nat1, active compounds read low",0.994
same,normalized growth,"locus YDR001C, strain nth1, active compounds read low",0.999
same,normalized growth,"locus YDR069C, strain doa4, active compounds read low",0.842 (active)
same,normalized growth,"locus YDR137W, strain rgp1, active compounds read low",1.1
same,normalized growth,"locus YDR159W, strain sac3, active compounds read low",0.947
same,normalized growth,"locus YDR195W, strain ref2",1.05
same,normalized growth,"locus YDR297W, strain sur2, active compounds read low",0.96
same,normalized growth,"locus YDR334W, strain swr1, active compounds read low",1.01
same,normalized growth,"locus YDR335W, strain msn5, active compounds read low",0.993
same,normalized growth,"locus YDR392W, strain spt3, active compounds read low",0.795
same,normalized growth,"locus YEL003W, strain gim4, active compounds read low",0.966
same,normalized growth,"locus YEL037C, strain rad23, active compounds read low",0.979
same,normalized growth,"locus YEL061C, strain CIN8 (second series), active compounds read low",0.982
same,normalized growth,"locus YER015W, strain faa2, active compounds read low",0.986
same,normalized growth,"locus YER016W, strain bim1, active compounds read low",0.909 (active)
same,normalized growth,"locus YER111C, strain swi4, active compounds read low",1.01
same,normalized growth,"locus YER155C, strain BEM2 (second series), active compounds read low",0.885
same,normalized growth,"locus YFR010W, strain ubp6, active compounds read low",0.877 (active)
same,normalized growth,"locus YGL167C, strain pmr1, active compounds read low",1
same,normalized growth,"locus YGL173C, strain kem1, active compounds read low",0.991
same,normalized growth,"locus YGL227W, strain vid30, active compounds read low",0.994
same,normalized growth,"locus YGL240W, strain doc1, active compounds read low",0.892
same,normalized growth,"locus YGL253W, strain hxk2, active compounds read low",0.996
same,normalized growth,"locus YHR013C, strain ard1, active compounds read low",0.874
same,normalized growth,"locus YHR027C, strain rpn1, active compounds read low",0.978
same,normalized growth,"locus YHR030C, strain SLT2, active compounds read low",0.974
same,normalized growth,"locus YHR079C, strain IRE1, active compounds read low",0.946
same,normalized growth,"locus YHR142W, strain chs7, active compounds read low",0.964
same,normalized growth,"locus YJL092W, strain hpr5, active compounds read low",0.712 (active)
same,normalized growth,"locus YJL095W, strain BCK1 (second series), active compounds read low",0.986
same,normalized growth,"locus YJL095W, strain BCK1, active compounds read low",1
same,normalized growth,"locus YJL115W, strain asf1, active compounds read low",0.341 (active)
same,normalized growth,"locus YJL129C, strain trk1, active compounds read low",0.933
same,normalized growth,"locus YJL154C, strain vps35, active compounds read low",0.998
same,normalized growth,"locus YJL164C, strain tpk1, active compounds read low",0.918
same,normalized growth,"locus YJL166W, strain qcr8, active compounds read low",0.945
same,normalized growth,"locus YJR066W, strain TOR1, active compounds read low",0.919
same,normalized growth,"locus YKL160W, strain elf1, active compounds read low",0.985
same,normalized growth,"locus YKR026C, strain gcn3, active compounds read low",0.998
same,normalized growth,"locus YKR091W, strain srl3, active compounds read low",1
same,normalized growth,"locus YLL001W, strain dnm1, active compounds read low",0.936
same,normalized growth,"locus YLL026W, active compounds read low",0.977
same,normalized growth,"locus YLL041C, strain sdh2, active compounds read low",0.99
same,normalized growth,"locus YLR027C, strain aat2, active compounds read low",0.916 (active)
same,normalized growth,"locus YLR113W, strain HOG1, active compounds read low",0.971
same,normalized growth,"locus YLR221C, strain rsa3, active compounds read low",0.899 (active)
same,normalized growth,"locus YLR258W, strain gsy2, active compounds read low",0.969
same,normalized growth,"locus YLR262C, strain YPT6 (second series), active compounds read low",1
same,normalized growth,"locus YLR320W, strain mms22, active compounds read low",0.208 (active)
same,normalized growth,"locus YLR342W, strain FKS1, active compounds read low",0.927
same,normalized growth,"locus YLR357W, strain rsc2, active compounds read low",0.987
same,normalized growth,"locus YLR370C, strain arc18, active compounds read low",0.923
same,normalized growth,"locus YLR384C, strain iki3, active compounds read low",0.994
same,normalized growth,"locus YML120C, strain ndi1, active compounds read low",0.956
same,normalized growth,"locus YMR058W, strain fet3, active compounds read low",0.949
same,normalized growth,"locus YMR125W, strain sto1, active compounds read low",0.98
same,normalized growth,"locus YMR129W, active compounds read low",0.984
same,normalized growth,"locus YMR205C, strain PFK2, active compounds read low",0.947
same,normalized growth,"locus YMR231W, strain pep5, active compounds read low",1
same,normalized growth,"locus YNL071W, strain lat1, active compounds read low",0.987
same,normalized growth,"locus YNL183C, strain NPR1, active compounds read low",0.952
same,normalized growth,"locus YNL209W, strain ssb2, active compounds read low",0.986
same,normalized growth,"locus YNL248C, strain rpa49, active compounds read low",0.945
same,normalized growth,"locus YNL322C, strain KRE1 (second series), active compounds read low",0.822 (active)
same,normalized growth,"locus YNR049C, strain mso1, active compounds read low",0.989
same,normalized growth,"locus YOR001W, strain rrp6, active compounds read low",0.915
same,normalized growth,"locus YOR070C, strain gyp1, active compounds read low",0.984
same,normalized growth,"locus YOR080W, strain dia2, active compounds read low",0.494 (active)
same,normalized growth,"locus YOR083W, strain WHI5, active compounds read low",0.934
same,normalized growth,"locus YOR106W, strain vam3, active compounds read low",0.926
same,normalized growth,"locus YOR231W, strain MKK1, active compounds read low",1.01
same,normalized growth,"locus YOR265W, strain rbl2, active compounds read low",0.985
same,normalized growth,"locus YOR270C, strain vph1, active compounds read low",0.935
same,normalized growth,"locus YOR290C, strain snf2, active compounds read low",0.823 (active)
same,normalized growth,"locus YPL051W, strain arl3, active compounds read low",0.992
same,normalized growth,"locus YPL078C, strain atp4, active compounds read low",1.02
same,normalized growth,"locus YPL106C, strain sse1, active compounds read low",1.02
same,normalized growth,"locus YPL240C, strain hsp82, active compounds read low",0.991
same,normalized growth,"locus YPL256C, strain CLN2, active compounds read low",0.944
